Experimental data published in the supplement of paper PMC6555819.

These sequences were tested on RARa:RXR (NR concentration 270 nM, RXRa partner concentration 90 nM) (assay: PBM binding z-score (relative to random genomic background probes); higher = stronger binding; sequences stand for … in GC…GCGATTGACAGCGTAGAATGAAGG).
Outline: (§1)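 On custom Agilent 4×180K arrays, double-stranded probes with 34-nt variable regions carried direct-repeat seeds, single-nucleotide variants, half-site ablations or random human genomic background. Ligand-free nuclear receptor dimers were applied for 1 h, and binding was read with antibodies against each partner (one per run). Binding z-scores come from regression-normalized fluorescence, with the random background probes as reference.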

First: CCTACTGGGTCATCAGGTCATTGATATCAACGTT
Second: TAGACTAGGTCATGGGCCAGTATACCACGCGAAC
The PBM binding z-score of the first is higher: 4.74 for the first, 2.1 for the second.

Compared with TCTTGTAAATCAAGCAGGTTAAGAAAGCCTGAGT, TCATATAGCTAATACAGGTGAAAGTCGGCATCTA is lower in PBM binding z-score: 0.64 for the first, 0.626 for the second.

First: GTAGACAGGTGAAACGCAGGTAACTCAGGGTGGC
Second: CAGCCTAGGTCAGGGCCAGTATCGGAGGAACGTT
The PBM binding z-score of the first is lower: 0.264 for the first, 0.761 for the second.

Compared with ATCTCTAGGTAAGACTCTGTTCAGTGAAGAACGC, TCGAGTAGGTTAGGTGCATTCAGAATGGCGTCGA is lower in PBM binding z-score: 0.421 for the first, -0.0756 for the second.

First: TCATCTAGGTAAATGCTAGGTGAAAGTCCGATCT
Second: CCGAGTAGGTTATGCGGCATTCAGGCAACGGTGA
The PBM binding z-score of the first is higher: 0.578 for the first, 0.343 for the second.

Going from TCTTGTAGATCAACAGGATGTTAAGAAAGATCGA to TCGAGTAGGTCAGTCGGGGCATTCAGCCAACATA, the PBM binding z-score rises from 0.44 to 1.47.

First: CCTACTGGGCCAAAAAGGTTATTGATGCCGATAA
Second: CGTCCAAGGTCACAGGTCAGTGAAGAGATGACGG
The PBM binding z-score of the first is lower: 1.67 for the first, 6.06 for the second.

Going from TCATATAGGTAGAAGGTGAAAGTCGGTGTGGTAA to ATCGAAAGGTCGAGGTAAGTATAGAGAAAGGGAA, the PBM binding z-score rises from 1.17 to 3.24.

Going from CGTCCAAGGTCAGCAGGTCAGTGAGAGCGACGTG to TCATATAGGGAAAAGGTGAAAGTCGGTGTGGTAA, the PBM binding z-score falls from 4.78 to 2.17.

Going from ACTATTAGTTGACTTAGGGCAACCAATACGACGC to ACTAGCAGGCCAAGCGTCACTCAAGATTAGTCCG, the PBM binding z-score falls from 0.714 to -0.946.

Compared with AATACAGGGTCATCGTAGGCCTGAGTACGCACAG, ACTATTAGTTGACTTATGGCAACCGATACGACGC is lower in PBM binding z-score: 4.79 for the first, 0.397 for the second.

First: TTACCAAGGTGAGCTGAGGTCGTTGGTCCAACTC
Second: CCTACTGGGCCATTCAGAGTTCATTGATCATATG
The PBM binding z-score of the first is lower: 1.63 for the first, 1.75 for the second.

Going from TCTTGTAGATCAACAGGAGGTTAAGAAAGATCGA to AGAATGAGGTTATACGTAGAGCAGGGAAGAAAGT, the PBM binding z-score rises from 0.995 to 1.57.

Going from ACTAGTTGGTCAGCTGAGTTCACACACAATTCGG to CAGCCTAGGTCAGGCCCAGTATAGGAGGAACGTT, the PBM binding z-score falls from 2.32 to 0.588.

First: CGTCCAAGGTCATAGGAGGTCAGTGCAGACAGAT
Second: GTACCAAGGTCAATAGGTCGTTGATGAGTAGGCG
The PBM binding z-score of the first is higher: 6.21 for the first, 4.91 for the second.

Going from ATCTCTAGTTAAGACTCAGTTCAGTGAAGAACGC to CCTAGCAGGCCAATCTGGGTAACTCAAGGCTTGA, the PBM binding z-score falls from 0.831 to -0.329.

Compared with GCTAGTTGGTCAGTAAAAGGCCACACACCGGTCG, CCTAGTTGGTCAGGAGGTCACACACCGGATATGA is higher in PBM binding z-score: 0.345 for the first, 4.76 for the second.

Compared with CCTCGGAGGACAACTGGAGGTCAGAGCTGCCAGA, ATATGTAGGTTAGCTGGGATCATTCAGACTAGGC is lower in PBM binding z-score: 2.84 for the first, 0.547 for the second.

First: AGTCAAAGTGCAGGACGAGGTAACGTAAAGCACG
Second: GCAGACAGGTGAAACGCAGGTAGCTCAGGGTGGC
The PBM binding z-score of the first is higher: 0.784 for the first, -0.358 for the second.

First: AGCGAAAGGTCGACGAGGTGAGTATACACCGTTT
Second: TACCCTAGGTCAGATCGGGCCAGTATACGCTATA
The PBM binding z-score of the first is higher: 3.47 for the first, 1.8 for the second.

Each sequence was assayed on RARa homodimer (NR concentration 270 nM) in the same assay as above.
Outline: as §1

Going from CCTACTGGGTCATCAGGTCATTGATATCAACGTT to TAGACTAGGTCATGGGCCAGTATACCACGCGAAC, the PBM binding z-score falls from 1.85 to 0.407.

Compared with TCTTGTAAATCAAGCAGGTTAAGAAAGCCTGAGT, TCATATAGCTAATACAGGTGAAAGTCGGCATCTA is higher in PBM binding z-score: 0.0275 for the first, 0.67 for the second.

Going from GTAGACAGGTGAAACGCAGGTAACTCAGGGTGGC to CAGCCTAGGTCAGGGCCAGTATCGGAGGAACGTT, the PBM binding z-score rises from -0.278 to -0.159.

First: ATCTCTAGGTAAGACTCTGTTCAGTGAAGAACGC
Second: TCGAGTAGGTTAGGTGCATTCAGAATGGCGTCGA
The PBM binding z-score of the first is higher: 1.18 for the first, -0.18 for the second.

Compared with TCATCTAGGTAAATGCTAGGTGAAAGTCCGATCT, CCGAGTAGGTTATGCGGCATTCAGGCAACGGTGA is higher in PBM binding z-score: -0.0135 for the first, 0.296 for the second.

First: TCTTGTAGATCAACAGGATGTTAAGAAAGATCGA
Second: TCGAGTAGGTCAGTCGGGGCATTCAGCCAACATA
The PBM binding z-score of the first is higher: 0.0345 for the first, -0.53 for the second.

Compared with CCTACTGGGCCAAAAAGGTTATTGATGCCGATAA, CGTCCAAGGTCACAGGTCAGTGAAGAGATGACGG is higher in PBM binding z-score: 0.386 for the first, 1.32 for the second.

First: TCATATAGGTAGAAGGTGAAAGTCGGTGTGGTAA
Second: ATCGAAAGGTCGAGGTAAGTATAGAGAAAGGGAA
The PBM binding z-score of the first is higher: 1.42 for the first, 1.21 for the second.

Going from CGTCCAAGGTCAGCAGGTCAGTGAGAGCGACGTG to TCATATAGGGAAAAGGTGAAAGTCGGTGTGGTAA, the PBM binding z-score falls from 1.19 to 1.17.

Going from ACTATTAGTTGACTTAGGGCAACCAATACGACGC to ACTAGCAGGCCAAGCGTCACTCAAGATTAGTCCG, the PBM binding z-score falls from 0.139 to -1.3.

First: AATACAGGGTCATCGTAGGCCTGAGTACGCACAG
Second: ACTATTAGTTGACTTATGGCAACCGATACGACGC
The PBM binding z-score of the first is lower: 0.501 for the first, 1.2 for the second.

First: TTACCAAGGTGAGCTGAGGTCGTTGGTCCAACTC
Second: CCTACTGGGCCATTCAGAGTTCATTGATCATATG
The PBM binding z-score of the first is lower: -1.02 for the first, -0.457 for the second.

First: TCTTGTAGATCAACAGGAGGTTAAGAAAGATCGA
Second: AGAATGAGGTTATACGTAGAGCAGGGAAGAAAGT
The PBM binding z-score of the first is lower: -0.178 for the first, 0.0508 for the second.

Compared with ACTAGTTGGTCAGCTGAGTTCACACACAATTCGG, CAGCCTAGGTCAGGCCCAGTATAGGAGGAACGTT is lower in PBM binding z-score: 0.2 for the first, -0.629 for the second.

Going from CGTCCAAGGTCATAGGAGGTCAGTGCAGACAGAT to GTACCAAGGTCAATAGGTCGTTGATGAGTAGGCG, the PBM binding z-score falls from 2.75 to 0.768.

Going from ATCTCTAGTTAAGACTCAGTTCAGTGAAGAACGC to CCTAGCAGGCCAATCTGGGTAACTCAAGGCTTGA, the PBM binding z-score falls from 1.93 to -0.678.

Going from GCTAGTTGGTCAGTAAAAGGCCACACACCGGTCG to CCTAGTTGGTCAGGAGGTCACACACCGGATATGA, the PBM binding z-score rises from -0.305 to 2.91.

First: CCTCGGAGGACAACTGGAGGTCAGAGCTGCCAGA
Second: ATATGTAGGTTAGCTGGGATCATTCAGACTAGGC
The PBM binding z-score of the first is lower: 0.162 for the first, 0.6 for the second.

Going from AGTCAAAGTGCAGGACGAGGTAACGTAAAGCACG to GCAGACAGGTGAAACGCAGGTAGCTCAGGGTGGC, the PBM binding z-score falls from -0.657 to -0.976.

Compared with AGCGAAAGGTCGACGAGGTGAGTATACACCGTTT, TACCCTAGGTCAGATCGGGCCAGTATACGCTATA is higher in PBM binding z-score: -0.0264 for the first, 0.123 for the second.
